# Assay results taken from PubChem BioAssay AID2384 (Southern Research Specialized Biocontainment Screening …, 2010).
# Screen size: about 2,300 compounds; about 1,100 (48%) were called active. So high a share suggests a set chosen from earlier hits. The list shows a part of the results. Results with a measured potency or affinity are listed apart. Unmarked numbers belong to inactive results. No rule for the calls is given here.
# Experiment: inhibitors in S. typhi counter-screen strain, dose response, counter-screen for PhoP regulon inhibitor project, fluorescence, 4 h (AID 2384)
# Conditions: S. typhi GFP reporter counter-screen; series mostly up to 150 µM; inhibition: at the top concentration
row,Structure (SMILES),inhibition
1,CC(=O)c1cccc(CN2CCN(C3CCCC3)C(CCO)C2)c1 (stereo not given),-25.6%
2,CCCC1(c2ccccc2)NC(=O)N(CC(=O)Nc2ccccc2C(F)(F)F)C1=O (stereo not given),-9.26%
3,Cc1cccn2c(=O)c3cc(C(=O)NCC4CCCO4)c(=N)n(C4CCCC4)c3nc12 (stereo not given),6.06%
4,O=C(NCC1CCCO1)c1cc2ccccc2oc1=O (stereo not given),-11.7%
5,Cc1oc2nc(SCCCC(=O)NCCCO)nc(N)c2c1C,12%
6,Cc1c(C(=O)O)c(-c2ccccc2)nn1-c1ccccc1,27.3%
7,CCN(CC)C(=O)CNC(=O)Cc1ccc(Cl)cc1,2.3%
8,O=C1c2ccccc2C(=O)N1CCCP(=O)(O)CCc1ccccc1,-32.8%
9,COc1ccc(/C=N/NC(=O)c2ccc3c(c2)OCO3)cc1,32.6%
10,COc1ccc(N2CCN(C(CNC(=O)c3ccc4c(c3)OCO4)c3ccco3)CC2)cc1 (stereo not given),6.52%
11,O=C(N/N=C\c1ccc(F)cc1)c1ccc(F)cc1,6.55%
12,CCCCN1/C(=C/c2cccc[n+]2C)Sc2cc(NC(C)=O)ccc21,12.8%
13,O=C(CSc1nc2ccccc2o1)c1cc2ccccc2oc1=O,-0.48%
14,CC(Sc1nc2ccccc2o1)C(=O)O (stereo not given),20%
15,Cc1c(CC(=O)N2CCC(C(N)=O)CC2)c(=O)oc2cc3c(cc12)CCC1(CCCCC1)O3,6.85%
16,O=C(/C=C/c1c(F)cccc1Cl)N1CCOCC1,20.2%
17,COc1ccc2nc(Nc3ccccc3)sc2c1,39.4%
18,CC1CCN(C(=O)COc2ccc(Nc3ccccc3)cc2)CC1,-23.7%
19,Cc1cc(N/N=C/c2ccc(F)cc2)nc(NCc2ccccc2)n1,15.9%
20,CCCCNC(=S)Nc1ccc([N+](=O)[O-])cc1,0.84%
21,O=C(Nc1ccc(N2CCOCC2)cc1)C1CCN(S(=O)(=O)c2ccccc2F)CC1,-25%
22,CCn1cc(C(=O)N[C@@H](C)C(=O)OC)c(=O)c2cc3c(cc21)OCO3,17.9%
23,CCN(CC)S(=O)(=O)c1ccc2c(c1)c(C(=O)O)cn2C,9.26%
24,CCn1cc(C(=O)NCc2ccc3c(c2)OCO3)c(=O)c2cc(F)c(N3CCN(C(=O)c4ccco4)CC3)cc21,39.6%
25,O=C(c1cc2c(s1)-c1ccccc1OC2)N1CCc2ccccc2C1,25.9%

row,Structure (SMILES),inhibition
1,Nc1c(-c2ccccc2)sc2ccc3ccccc3[n+]12,-9.75%
2,CN(Cc1ccccc1)S(=O)(=O)c1csc(C(N)=O)c1,4.18%
3,Cc1ccc(C(C)C)c(OCCNC(=O)c2ccccc2O)c1,-21.1%
4,Cc1cccc(NC(=O)c2ccccc2Br)n1,-13%
5,CN1C(=O)c2ccc(NC(=O)C3CCCCC3)cc2C1=O,10.3%
6,CC(=O)c1c(C)[nH]c(C(=O)OCC(=O)NCC(C)C)c1C,8.29%
7,Cc1ccc(NC(=S)NCc2cccs2)cc1,-16.3% [at 75 µM]
8,O=C(NCCc1ccncc1)Nc1ccc(Cl)c(Cl)c1,29.8%
9,O=C(O)CCSCc1ccccc1F,1.37%
10,Cc1cc2cc(CNC(=O)C(C)Oc3ccccc3)ccc2n1C (stereo not given),10.9%
11,COC(=O)c1cccc(C(=O)N2CCCC(CCC(=O)N(C)CCc3ccccn3)C2)c1 (stereo not given),-21.1%
12,COc1cccc(CNc2nn[nH]n2)c1OC,-1.43%
13,COc1ccccc1CNC(=O)COC(=O)CCC(=O)c1cccs1,20.7%
14,Fc1ccc(NC(=S)NCc2ccccc2Cl)cc1,4.19%
15,Cc1cc(=O)oc2cc(OCC(=O)NC3CCCC3)ccc12,-14.7%
16,CSc1cccc(NC(=O)/C=C/c2ccco2)c1,27.3%
17,COc1cccc(C(=O)Nc2cccc(SC)c2)c1,17.3%
18,CC(C)CCNC(=O)c1cc2c(s1)-c1ccccc1S(=O)(=O)C2,-18.7%
19,COC(=O)c1ccc(CSc2nc3ccccc3c(=O)n2-c2ccc(OC)c(OC)c2)o1,8.35%
20,Cc1[nH]nc2c1C1(CCC3(CC1)OCCO3)C(C#N)=C(N)O2,29%
21,Cc1ccsc1/C=N\NC(=O)c1ccc2c(c1)OCO2,29.4% [at 18.8 µM]
22,Cc1ccc2cc(-c3noc(C4CCCO4)n3)c(=O)[nH]c2c1 (stereo not given),38.1%
23,Cc1[nH]c(=O)[nH]c(=O)c1S(=O)(=O)N1CCCC(C(=O)NCc2ccc3c(c2)OCO3)C1 (stereo not given),-18.7%
24,CCc1cccc2c(C=C(C#N)C#N)cn(CC(=O)N3CCCCCC3)c12,-11.1%
25,N#Cc1c(/N=C/c2cccs2)sc2c1CCCCC2,-21.1%

row,Structure (SMILES),inhibition
1,Cc1nc(NC2=NCN(CCCN3CCOCC3)CN2)nc2c(C)cccc12,24.1%
2,COc1cccc(NC(=O)CN(C)C(C)C(=O)Nc2ccc(S(=O)(=O)N3CCOCC3)cc2)c1 (stereo not given),-0.15%
3,COc1cccc(CNC(=O)C2CCN(S(=O)(=O)c3ccc(C)cc3)CC2)c1,-14.8%
4,CC(C)Cc1c(O)nc(SCC(=O)Nc2ccc3c(c2)CCC3)[nH]c1=O,27.6%
5,Nc1nc(SCC(=O)Nc2ccc3c(c2)CCC3)n[nH]1,6.01%
6,Cc1nn(-c2nc3ccccc3[nH]2)c(N)c1-c1ccccc1,17.9%
7,CC(C)SCc1nc2ccccc2[nH]1,-16.5%
8,N#CC(C(=O)C12CC3CC(CC(C3)C1)C2)c1nc2ccccc2[nH]1 (stereo not given),-2.5%
9,CC(=O)c1ccc(NC(=S)NC(NC(=O)c2ccco2)C(Cl)(Cl)Cl)cc1 (stereo not given),15.3%
10,COc1cccc(CNS(=O)(=O)c2ccc3c(c2)NC(=O)CS3)c1,-0.3%
11,O=C(O)CC12CC3CC(C1)CC(n1ncc(NCC4CCCO4)c(Cl)c1=O)(C3)C2 (stereo not given),-22.1%
12,Cc1ccc(NC2=C(Cl)C(=O)OC2OC(=O)c2ccco2)c(C)c1 (stereo not given),-8.96%
13,CN(C)C(CNc1ccc([N+](=O)[O-])cc1C#N)c1ccccc1 (stereo not given),32.1%
14,O=C(NCc1nc2ccccc2[nH]1)c1ccc([N+](=O)[O-])cc1,37.4%
15,COc1ccc(C2=NN3C(C2)c2ccccc2OC3c2cccs2)cc1 (stereo not given),10.4%
16,CCS(=O)(=O)N1CCN(C2CCC(c3ccccc3)CC2)CC1 (stereo not given),24.4%
17,CNS(=O)(=O)c1cc(OC)ccc1OC,-5.88%
18,NC(=O)c1cc(C(=O)c2cccc(Cl)c2Cl)c[nH]1,29.6%
19,CCOC(=O)COn1c(=O)c(-c2cccs2)[n+]([O-])c2ccccc21,4.01%
20,CCOc1ccc(N2C(=O)S/C(=C\c3ccc(O)c(OC)c3)C2=O)cc1,-3.62%
21,c1ccn(-c2ccc(-c3ccn[nH]3)cc2)c1,-23.6%
22,CC(=O)Nc1nc(C)c(-c2csc(Nc3ccc(O)cc3)n2)s1,36.7%
23,Cc1cc(NS(=O)(=O)c2ccc(Nc3nc(-c4sc(NC(=O)c5ccccc5)nc4C)cs3)cc2)no1,-13.7%
24,Cc1cc(C)c[n+](CC(=O)c2ccc(NC(=O)c3ccccc3)cc2)c1,29.9%
25,CC(C)(C)n1nc2c(c1NC(=O)c1ccccc1)CS(=O)(=O)C2,15.3%

row,Structure (SMILES),inhibition
1,Clc1ccc(Cn2cc(Br)cn2)cc1Cl,12.1%
2,COC(=O)Cn1c(=O)c(C)nc2ccccc21,-6.54%
3,COCCn1nnnc1C(c1cccc(OC)c1OC)N1CCN(C2CCCCC2)CC1 (stereo not given),-15.4%
4,COc1cc2[nH]c(=O)n(Cc3ccc(C(=O)N4CCC(N5CCCCC5)CC4)cc3)c(=O)c2cc1OC,-16.4%
5,O=C1c2cccnc2C(=O)N1c1ccccc1-c1ccccc1,14.5%
6,O=C(c1cccs1)N1CCN(S(=O)(=O)c2ccccc2)CC1,11.9%
7,CC(C)(C)c1ccc(C(=O)NNC(=O)Cc2ccccc2)cc1,9.8%
8,CC(C)(C)n1nc2c(c1NC(=O)c1cccs1)CS(=O)C2 (stereo not given),5.52%
9,CCc1ccccc1NC(=S)N(Cc1cccc(C)c1)c1cccnc1,-8.36%
10,N#Cc1c(-c2ccccc2)ccn(Cc2cccc(Cl)c2)c1=O,0.97%
11,N=c1sc2c(n1Cc1ccccc1)CCCC2,25.6%
12,Nc1nc2n(n1)C(c1ccco1)CC(c1ccc(Cl)c(Cl)c1)N2 (stereo not given),-6.04%
13,Cc1ccc2nc3c(c(N)c2c1)CCN3C,22.2%
14,O=C(CSc1nnnn1C1CCCCC1)N1CCCC1,3.49%
15,Cc1cc(C)nc(NS(=O)(=O)c2ccc(N3C(=O)C4CC=C(Cl)CC4C3=O)cc2)n1 (stereo not given),-4.28%
16,CCOc1ccccc1NC(=O)Nc1ccncc1,-8.96%
17,COC(=O)Cc1ccc(NC(=S)NCc2ccc(Cl)cc2)cc1,-2.91%
18,Cc1ccc(NC(=O)C(=O)NCc2ccncc2)cc1,-0.03%
19,O=S(=O)(Nc1ncccn1)c1ccc(NC(=S)Nc2ccc(Cl)cc2)cc1,-30.1%
20,Fc1cccc(NC(=S)NCc2ccc(Cl)cc2)c1,-6.29%
21,CCNC(=S)Nc1cccc(S(=O)(=O)Nc2ccccc2OC)c1,8.49%
22,Cc1ccc(S(=O)(=O)N(Cc2n[nH]c(=S)n2-c2ccccc2)c2ccccc2)cc1,2.7%
23,CCN(C1CCCCC1)S(=O)(=O)c1ccc(OC)c(C)c1,15.5%
24,Cc1cnc(C(=O)Nc2nnc(C)s2)cn1,20.5%
25,O=C(O)C1Cc2ccccc2CN1S(=O)(=O)c1ccc2ccccc2c1 (stereo not given),-12.1%

row,Structure (SMILES),inhibition
1,CN1CCCN(S(=O)(=O)c2ccc3c(c2)OCCO3)CC1,-1.35%
2,O=S(=O)(Nc1cccc(-c2cn3c(n2)SCC3)c1)c1ccc(F)cc1F,12%
3,CCC(CC)C(=O)NCCc1cc2ccc(C)cc2[nH]c1=O,-28.8%
4,COc1ccc(NC(=O)N(CCc2ccccc2)Cc2cc3c(C)cc(C)cc3[nH]c2=O)cc1,4.09%
5,COc1ccc(Cl)cc1-c1n[nH]c(=S)o1,27.2%
6,CC1CC1C(=O)Nc1nc2ccc(S(C)(=O)=O)cc2s1 (stereo not given),10.3%
7,Cc1ccc(N2C(=O)[C@@H]3[C@H](C2=O)[C@H]2C=CC=NN2[C@@H]3C(=O)Nc2ccc(Cl)cc2)cc1,0.6%
8,COc1ccccc1CNC(=O)Cn1c(=O)oc2cc(S(=O)(=O)N3CCCC3)ccc21,-16.5%
9,Cc1ccc(NC(=O)c2sccc2C)cc1[N+](=O)[O-],4.72%
10,COc1cccc(NC(=O)COC(=O)Cc2ccccc2[N+](=O)[O-])c1,-5.35%
11,O=C(N/N=C/c1cccc(OCc2ccccc2)c1)c1cccs1,31.4%
12,O=C(Nc1ccc(Cl)cc1)c1cccs1,-2.55%
13,Cc1ccc(NC2OC(CO)C(O)C(O)C2O)cc1 (stereo not given),-6.38%
14,O=C1CC(NC(=O)C(F)(F)F)=NN1c1ccccc1,11.9%
15,Cc1nc2ccc(NC(=O)C(F)(F)F)cc2o1,18.3%
16,NS(=O)(=O)c1cc2c(cc1Cl)NC(Cc1ccccc1)NS2(=O)=O (stereo not given),33.1%
17,CCOc1cc(S(=O)(=O)N2CCN(CC)CC2)ccc1Cl,-11.4%
18,c1ccc2cc(CSCc3nc4ccccc4[nH]3)ccc2c1,35.5%
19,CCOC(=O)C1CCN(C(=O)CCc2nc3ccccc3[nH]2)CC1,15.4%
20,C#CCOCCOCCOCCNc1nc(N2CCN(C(=O)CCCCCCCCCCNC(=O)[C@H]([C@@H](C)CC)n3cc(CCCCN=C(N)N)nn3)CC2)nc(N2CCN(C(=O)CCCCCCCCCCNC(=O)[C@@H]([C@H](C)O)n3cc(C)nn3)CC2)n1,-8.39%
21,C#CCOCCOCCOCCNc1nc(N2CCN(C(=O)CCCCCCCCCCNC(=O)[C@@H](CCSC)n3cc(CCO)nn3)CC2)nc(N2CCN(C(=O)CCCCCCCCCCNC(=O)[C@H]([C@@H](C)CC)n3cc(CCCCCN)nn3)CC2)n1,35.6%
22,c1cc2c(cc1Oc1nc(N3CCOCC3)nc(N3CCOCC3)n1)OCO2,9.41%
23,COc1cc(CNC(=O)CCC(=O)N2C[C@H]3C[C@H](C2)c2cccc(=O)n2C3)cc(OC)c1OC,7.05%
24,CC1(C)Cc2c(sc(NC(=O)COc3ccc(Cl)cc3)c2C(N)=O)C(C)(C)N1,-4.24%
25,CCC(=O)N(Cc1cc2cc(OC)ccc2[nH]c1=O)c1ccc(C)cc1C,-16.6%
